Legend:
Assay in all cases: DAPPL (digital affinity profiling via proximity ligation, sequencing); 10 mM Tris-HCl pH 7.5, 50 mM NaCl, 1 mM DTT, 4% glycerol, room temperature, 30 min; GST-TFs on glutathione beads, 16-mer random dsDNA library, 0.1% formaldehyde crosslink after washing; high values mean tight binding
Conditions in all cases: protein: recombinant; tags: N-terminal GST; dsDNA, one strand shown
FEV = target: T1, FEV (Homo sapiens, UniProt Q99581 1-238)
T1 sequence: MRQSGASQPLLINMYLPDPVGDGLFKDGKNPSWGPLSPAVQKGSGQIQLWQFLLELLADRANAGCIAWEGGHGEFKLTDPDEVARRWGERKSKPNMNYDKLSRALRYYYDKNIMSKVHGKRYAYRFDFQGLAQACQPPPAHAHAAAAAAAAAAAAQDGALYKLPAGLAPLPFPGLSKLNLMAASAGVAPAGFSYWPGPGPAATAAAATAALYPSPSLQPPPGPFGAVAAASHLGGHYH
In short: (§1)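 GST fusions of human transcription factors were expressed in yeast and captured with glutathione beads. Once given DNA barcodes and pooled alongside a tag-only sample, they were incubated for 30 min at room temperature with 200 nmole of a random double-stranded 16-mer DNA library in Tris/NaCl/DTT/glycerol buffer, then washed, crosslinked (0.1% formaldehyde), proximity-ligated, PCR-amplified and sequenced on an Illumina NextSeq500. The binding signal of each hexamer is its read frequency for a factor divided by its frequency for the tag-only sample.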

ETV5 = ETV5 (Homo sapiens, UniProt P41161 1-510)
In short: as §1

SPIC = target: T2, SPIC (Homo sapiens, UniProt Q8N5J4 1-248)
T2 sequence: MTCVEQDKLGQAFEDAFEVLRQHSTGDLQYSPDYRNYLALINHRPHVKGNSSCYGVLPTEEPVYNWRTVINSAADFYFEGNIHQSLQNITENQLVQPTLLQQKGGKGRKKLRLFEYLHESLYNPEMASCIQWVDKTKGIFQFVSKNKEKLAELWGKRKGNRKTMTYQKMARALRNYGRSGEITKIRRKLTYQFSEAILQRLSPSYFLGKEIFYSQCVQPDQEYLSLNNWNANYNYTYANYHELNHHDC
In short: as §1

ELF4 = ELF4 (Homo sapiens, UniProt Q99607 1-663)
In short: as §1

ELK4 = target: T3, ELK4 (Homo sapiens, UniProt P28324-2 1-405)
T3 sequence: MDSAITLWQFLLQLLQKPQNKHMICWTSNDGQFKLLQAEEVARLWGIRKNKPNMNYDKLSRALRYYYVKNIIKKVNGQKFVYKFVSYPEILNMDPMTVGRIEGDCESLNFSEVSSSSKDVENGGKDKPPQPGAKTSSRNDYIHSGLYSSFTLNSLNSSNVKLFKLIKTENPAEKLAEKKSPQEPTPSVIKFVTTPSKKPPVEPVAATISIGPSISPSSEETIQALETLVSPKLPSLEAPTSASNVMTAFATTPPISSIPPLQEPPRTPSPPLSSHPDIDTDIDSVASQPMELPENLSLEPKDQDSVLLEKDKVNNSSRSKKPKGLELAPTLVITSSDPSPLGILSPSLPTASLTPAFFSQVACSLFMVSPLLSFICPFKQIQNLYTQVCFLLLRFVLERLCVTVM
In short: as §1

ETV2 = target: T4, ETV2 (Homo sapiens, UniProt O00321 1-342)
T4 sequence: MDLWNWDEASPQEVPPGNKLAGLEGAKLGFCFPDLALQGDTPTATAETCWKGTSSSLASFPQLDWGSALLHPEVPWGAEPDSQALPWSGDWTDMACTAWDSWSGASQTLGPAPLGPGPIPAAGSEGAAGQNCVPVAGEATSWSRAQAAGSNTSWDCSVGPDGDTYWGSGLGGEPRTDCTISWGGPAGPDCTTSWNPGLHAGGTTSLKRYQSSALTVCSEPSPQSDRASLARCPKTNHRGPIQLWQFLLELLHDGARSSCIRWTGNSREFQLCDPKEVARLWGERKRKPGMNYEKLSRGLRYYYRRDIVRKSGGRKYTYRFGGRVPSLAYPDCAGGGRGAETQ
In short: as §1

ELF3 = target: T5, ELF3 (Homo sapiens, UniProt P78545 1-371)
T5 sequence: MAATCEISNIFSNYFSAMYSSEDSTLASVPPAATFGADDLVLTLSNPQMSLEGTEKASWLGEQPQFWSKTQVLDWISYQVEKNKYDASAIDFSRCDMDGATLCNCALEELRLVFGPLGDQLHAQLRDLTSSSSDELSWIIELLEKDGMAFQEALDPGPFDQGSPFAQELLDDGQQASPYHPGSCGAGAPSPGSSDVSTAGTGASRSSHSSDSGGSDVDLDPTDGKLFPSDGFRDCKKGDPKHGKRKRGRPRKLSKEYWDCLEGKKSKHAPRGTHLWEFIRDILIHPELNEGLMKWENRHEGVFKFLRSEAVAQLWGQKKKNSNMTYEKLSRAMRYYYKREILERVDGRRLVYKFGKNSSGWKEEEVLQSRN
In short: as §1

ETV1 = ETV1 (Homo sapiens, UniProt P50549 1-477)
In short: as §1

ERF = target: T6, ERF (Homo sapiens, UniProt P50548 1-548)
T6 sequence: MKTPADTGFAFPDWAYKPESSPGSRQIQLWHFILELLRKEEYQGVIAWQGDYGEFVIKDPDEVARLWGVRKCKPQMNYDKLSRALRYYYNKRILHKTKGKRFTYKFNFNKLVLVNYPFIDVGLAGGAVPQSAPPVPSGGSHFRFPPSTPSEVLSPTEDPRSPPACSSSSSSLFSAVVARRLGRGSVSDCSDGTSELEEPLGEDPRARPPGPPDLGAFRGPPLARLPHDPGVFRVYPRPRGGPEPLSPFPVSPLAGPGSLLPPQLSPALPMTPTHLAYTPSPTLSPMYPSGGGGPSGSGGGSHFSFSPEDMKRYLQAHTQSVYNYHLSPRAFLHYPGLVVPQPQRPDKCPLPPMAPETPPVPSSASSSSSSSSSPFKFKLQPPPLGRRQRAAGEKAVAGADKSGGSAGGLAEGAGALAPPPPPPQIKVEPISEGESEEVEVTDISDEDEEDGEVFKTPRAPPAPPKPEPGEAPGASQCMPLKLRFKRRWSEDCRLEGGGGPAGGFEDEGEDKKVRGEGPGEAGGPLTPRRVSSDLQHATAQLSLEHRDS
In short: as §1

ETV3L = target: T7, ETV3L (Homo sapiens, UniProt Q6ZN32 1-361)
T7 sequence: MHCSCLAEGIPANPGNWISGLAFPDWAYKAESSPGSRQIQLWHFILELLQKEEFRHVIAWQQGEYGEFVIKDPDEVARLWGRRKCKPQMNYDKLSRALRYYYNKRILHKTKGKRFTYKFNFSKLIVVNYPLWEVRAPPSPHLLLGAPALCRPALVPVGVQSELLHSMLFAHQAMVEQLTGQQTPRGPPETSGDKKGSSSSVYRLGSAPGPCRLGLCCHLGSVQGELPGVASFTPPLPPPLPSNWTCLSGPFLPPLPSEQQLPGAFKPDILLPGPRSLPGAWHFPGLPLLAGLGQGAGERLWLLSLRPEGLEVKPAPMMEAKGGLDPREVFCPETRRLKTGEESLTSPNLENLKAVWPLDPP
In short: as §1

ETS2 = target: T8, ETS2 (Homo sapiens, UniProt P15036 1-469)
T8 sequence: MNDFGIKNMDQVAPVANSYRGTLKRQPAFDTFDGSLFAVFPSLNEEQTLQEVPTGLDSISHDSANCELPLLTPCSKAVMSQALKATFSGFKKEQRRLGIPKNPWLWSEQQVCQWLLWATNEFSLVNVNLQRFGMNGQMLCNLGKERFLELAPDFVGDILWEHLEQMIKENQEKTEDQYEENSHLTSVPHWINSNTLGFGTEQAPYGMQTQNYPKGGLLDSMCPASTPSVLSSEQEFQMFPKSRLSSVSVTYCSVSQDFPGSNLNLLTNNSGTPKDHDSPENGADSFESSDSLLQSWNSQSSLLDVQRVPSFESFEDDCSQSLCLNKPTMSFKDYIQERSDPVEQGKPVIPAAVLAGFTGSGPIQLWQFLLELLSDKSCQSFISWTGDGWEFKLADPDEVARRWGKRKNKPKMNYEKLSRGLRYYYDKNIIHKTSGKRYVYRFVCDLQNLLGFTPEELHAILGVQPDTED
In short: as §1

SPDEF = target: T9, SPDEF (Homo sapiens, UniProt O95238 1-335)
T9 sequence: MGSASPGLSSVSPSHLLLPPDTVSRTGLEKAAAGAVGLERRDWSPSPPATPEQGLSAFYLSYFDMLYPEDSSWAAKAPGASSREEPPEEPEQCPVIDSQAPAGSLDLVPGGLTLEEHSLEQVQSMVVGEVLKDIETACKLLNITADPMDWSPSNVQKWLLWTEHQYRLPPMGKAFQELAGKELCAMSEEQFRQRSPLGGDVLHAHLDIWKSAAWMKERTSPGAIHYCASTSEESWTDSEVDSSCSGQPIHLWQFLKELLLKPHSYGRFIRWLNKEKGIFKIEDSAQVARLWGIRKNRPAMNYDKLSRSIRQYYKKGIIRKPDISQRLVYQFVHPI
In short: as §1

ETV7 = target: T10, ETV7 (Homo sapiens, UniProt Q9Y603 1-341)
T10 sequence: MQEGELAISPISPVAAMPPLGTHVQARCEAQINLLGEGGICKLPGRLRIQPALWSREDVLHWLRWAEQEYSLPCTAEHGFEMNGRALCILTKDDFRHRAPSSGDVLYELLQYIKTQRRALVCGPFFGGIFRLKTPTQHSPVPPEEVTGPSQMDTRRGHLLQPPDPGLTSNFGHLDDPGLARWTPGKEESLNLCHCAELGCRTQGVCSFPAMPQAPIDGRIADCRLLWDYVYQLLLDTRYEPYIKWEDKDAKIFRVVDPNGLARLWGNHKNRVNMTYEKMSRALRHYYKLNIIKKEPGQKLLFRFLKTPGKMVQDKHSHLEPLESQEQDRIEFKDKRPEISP
In short: as §1

ELF5 = target: T11, ELF5 (Homo sapiens, UniProt Q9UKW6-2 1-255)
T11 sequence: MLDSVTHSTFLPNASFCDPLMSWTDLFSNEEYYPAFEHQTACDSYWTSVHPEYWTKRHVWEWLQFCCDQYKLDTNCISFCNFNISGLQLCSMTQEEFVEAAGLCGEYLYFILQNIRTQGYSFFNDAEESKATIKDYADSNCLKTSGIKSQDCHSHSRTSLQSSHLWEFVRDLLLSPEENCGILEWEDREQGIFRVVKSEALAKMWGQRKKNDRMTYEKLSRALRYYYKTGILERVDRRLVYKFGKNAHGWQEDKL
In short: as §1

ETV3 = target: T12, ETV3 (Homo sapiens, UniProt P41162-2 1-143)
T12 sequence: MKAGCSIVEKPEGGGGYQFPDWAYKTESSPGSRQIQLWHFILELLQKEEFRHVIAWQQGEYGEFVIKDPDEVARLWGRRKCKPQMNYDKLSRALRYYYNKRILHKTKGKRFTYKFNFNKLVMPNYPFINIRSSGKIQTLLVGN
In short: as §1

ETV6 = ETV6 (Homo sapiens, UniProt P41212 1-452)
In short: as §1

ETV6, sequence (P41212 whole entry): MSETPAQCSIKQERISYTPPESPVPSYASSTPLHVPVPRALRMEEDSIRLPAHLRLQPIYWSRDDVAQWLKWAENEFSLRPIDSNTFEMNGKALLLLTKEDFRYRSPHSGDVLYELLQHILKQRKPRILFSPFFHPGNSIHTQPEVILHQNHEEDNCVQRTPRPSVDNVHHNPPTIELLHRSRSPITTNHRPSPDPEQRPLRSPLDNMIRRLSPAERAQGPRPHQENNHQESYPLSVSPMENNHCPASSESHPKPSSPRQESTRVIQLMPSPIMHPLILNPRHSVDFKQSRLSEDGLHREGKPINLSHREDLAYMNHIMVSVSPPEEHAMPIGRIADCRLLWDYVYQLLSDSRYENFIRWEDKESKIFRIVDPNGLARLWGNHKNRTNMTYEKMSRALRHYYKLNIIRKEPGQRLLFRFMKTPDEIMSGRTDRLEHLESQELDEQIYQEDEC
ETV5, sequence (P41161 whole entry): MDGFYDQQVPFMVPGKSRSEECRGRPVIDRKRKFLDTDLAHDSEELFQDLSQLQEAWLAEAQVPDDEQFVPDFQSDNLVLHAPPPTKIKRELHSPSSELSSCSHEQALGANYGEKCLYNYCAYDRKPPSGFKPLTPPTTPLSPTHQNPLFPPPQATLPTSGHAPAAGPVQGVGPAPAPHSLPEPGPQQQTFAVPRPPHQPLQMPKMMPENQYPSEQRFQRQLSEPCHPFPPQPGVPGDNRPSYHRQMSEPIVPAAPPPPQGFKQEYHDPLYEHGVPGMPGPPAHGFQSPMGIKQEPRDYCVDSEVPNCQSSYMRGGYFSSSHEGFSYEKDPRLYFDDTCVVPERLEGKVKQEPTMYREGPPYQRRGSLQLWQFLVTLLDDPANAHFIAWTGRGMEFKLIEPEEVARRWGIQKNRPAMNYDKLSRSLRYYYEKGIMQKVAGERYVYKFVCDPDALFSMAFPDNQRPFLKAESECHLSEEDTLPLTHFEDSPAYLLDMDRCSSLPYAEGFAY
ELF4, sequence (Q99607 whole entry): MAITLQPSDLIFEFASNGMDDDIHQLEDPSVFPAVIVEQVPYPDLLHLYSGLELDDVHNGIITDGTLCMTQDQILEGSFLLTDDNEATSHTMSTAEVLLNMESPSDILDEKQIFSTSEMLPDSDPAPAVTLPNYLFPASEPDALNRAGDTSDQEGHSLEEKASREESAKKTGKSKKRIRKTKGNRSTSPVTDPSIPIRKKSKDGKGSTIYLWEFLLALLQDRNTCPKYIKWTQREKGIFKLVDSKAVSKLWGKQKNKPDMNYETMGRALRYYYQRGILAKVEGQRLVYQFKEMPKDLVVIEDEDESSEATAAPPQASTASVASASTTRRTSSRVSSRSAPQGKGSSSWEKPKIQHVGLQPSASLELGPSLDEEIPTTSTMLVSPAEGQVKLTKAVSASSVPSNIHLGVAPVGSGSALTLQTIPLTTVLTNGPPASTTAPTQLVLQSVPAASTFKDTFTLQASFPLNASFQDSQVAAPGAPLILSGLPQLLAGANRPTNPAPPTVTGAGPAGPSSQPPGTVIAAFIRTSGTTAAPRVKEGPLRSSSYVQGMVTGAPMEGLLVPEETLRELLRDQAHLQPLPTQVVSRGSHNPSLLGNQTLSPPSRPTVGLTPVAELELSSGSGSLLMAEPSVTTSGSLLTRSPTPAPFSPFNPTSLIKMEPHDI
ETV1, sequence (P50549 whole entry): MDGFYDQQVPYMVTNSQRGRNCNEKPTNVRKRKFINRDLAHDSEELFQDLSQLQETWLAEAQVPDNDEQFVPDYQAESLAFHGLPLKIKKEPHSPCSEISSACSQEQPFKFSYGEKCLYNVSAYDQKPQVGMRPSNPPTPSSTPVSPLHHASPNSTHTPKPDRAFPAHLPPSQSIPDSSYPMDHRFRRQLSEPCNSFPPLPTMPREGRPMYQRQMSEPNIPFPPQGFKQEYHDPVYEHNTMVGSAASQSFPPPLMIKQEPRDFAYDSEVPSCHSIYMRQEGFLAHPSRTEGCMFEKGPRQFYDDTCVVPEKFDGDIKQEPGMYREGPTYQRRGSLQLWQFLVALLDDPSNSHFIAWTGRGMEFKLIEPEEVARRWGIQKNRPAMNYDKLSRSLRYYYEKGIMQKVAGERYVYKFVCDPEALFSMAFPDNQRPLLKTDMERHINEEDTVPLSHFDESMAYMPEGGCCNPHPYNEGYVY

Row | Sequence | binding signal (FEV) | binding signal (ETV5) | binding signal (SPIC) | binding signal (ELF4) | binding signal (ELK4) | binding signal (ETV2) | binding signal (ELF3) | binding signal (ETV1) | binding signal (ERF) | binding signal (ETV3L) | binding signal (ETS2) | binding signal (SPDEF) | binding signal (ETV7) | binding signal (ELF5) | binding signal (ETV3) | binding signal (ETV6)
1 | ACCAAC | 1.19 fold enrichment (6-mer frequency, TF over GST control) | 1.22 fold enrichment (6-mer frequency, TF over GST control) | 1.1 fold enrichment (6-mer frequency, TF over GST control) | 1.25 fold enrichment (6-mer frequency, TF over GST control) | 1.31 fold enrichment (6-mer frequency, TF over GST control) | 1.25 fold enrichment (6-mer frequency, TF over GST control) | 1.2 fold enrichment (6-mer frequency, TF over GST control) | 1.16 fold enrichment (6-mer frequency, TF over GST control) | 1.24 fold enrichment (6-mer frequency, TF over GST control) | 1.13 fold enrichment (6-mer frequency, TF over GST control) | 1.15 fold enrichment (6-mer frequency, TF over GST control) | 1.22 fold enrichment (6-mer frequency, TF over GST control) | 1.13 fold enrichment (6-mer frequency, TF over GST control) | 1.13 fold enrichment (6-mer frequency, TF over GST control) | 1.24 fold enrichment (6-mer frequency, TF over GST control) | 1.2 fold enrichment (6-mer frequency, TF over GST control)
2 | TGCGGA | 1.19 fold enrichment (6-mer frequency, TF over GST control) | 1.47 fold enrichment (6-mer frequency, TF over GST control) | 1.44 fold enrichment (6-mer frequency, TF over GST control) | 1.24 fold enrichment (6-mer frequency, TF over GST control) | 1.13 fold enrichment (6-mer frequency, TF over GST control) | 1.37 fold enrichment (6-mer frequency, TF over GST control) | 1.74 fold enrichment (6-mer frequency, TF over GST control) | 1.37 fold enrichment (6-mer frequency, TF over GST control) | 1.14 fold enrichment (6-mer frequency, TF over GST control) | 1.3 fold enrichment (6-mer frequency, TF over GST control) | 1.35 fold enrichment (6-mer frequency, TF over GST control) | 1.38 fold enrichment (6-mer frequency, TF over GST control) | 1.22 fold enrichment (6-mer frequency, TF over GST control) | 1.46 fold enrichment (6-mer frequency, TF over GST control) | 1.54 fold enrichment (6-mer frequency, TF over GST control) | 1.34 fold enrichment (6-mer frequency, TF over GST control)
3 | TCCGCG | 1.2 fold enrichment (6-mer frequency, TF over GST control) | 1.33 fold enrichment (6-mer frequency, TF over GST control) | 1.18 fold enrichment (6-mer frequency, TF over GST control) | 1.23 fold enrichment (6-mer frequency, TF over GST control) | 1.32 fold enrichment (6-mer frequency, TF over GST control) | 1.32 fold enrichment (6-mer frequency, TF over GST control) | 1.08 fold enrichment (6-mer frequency, TF over GST control) | 1.33 fold enrichment (6-mer frequency, TF over GST control) | 1.22 fold enrichment (6-mer frequency, TF over GST control) | 1.29 fold enrichment (6-mer frequency, TF over GST control) | 1.36 fold enrichment (6-mer frequency, TF over GST control) | 1.4 fold enrichment (6-mer frequency, TF over GST control) | 1.31 fold enrichment (6-mer frequency, TF over GST control) | 1.55 fold enrichment (6-mer frequency, TF over GST control) | 1.37 fold enrichment (6-mer frequency, TF over GST control) | 1.25 fold enrichment (6-mer frequency, TF over GST control)
